Bioassay records from PubChem BioAssay.
CtBP-E1A inh: qHTS Assay for Inhibitors of the CtBP/E1A Interaction; AlphaScreen GST-E1A/His-CtBP binding, 1536-well; stronger effect = lower value; activity change, % (no concentration beside the values); actives 0.49% (n = 340,000); in the data active means activity change below about -65%; inconclusive means mostly about -30% to -63%; further: on the % scale 0 is the no-effect control and ±100 the full control effect
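Homogeneous bead-based format: GST-tagged E1A captured on glutathione donor beads, His-tagged CtBP on nickel acceptor beads; compounds precede bead addition by 2 h at 37 °C.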
ATXN viability: Viability Counterscreen for Primary qHTS for Inhibitors of ATXN expression. S2 cells (HEK-293 line with an ATXN2-luciferase reporter) viability, CellTiter-Fluor protease fluorescence, 24 h. Potency, µM (titrated, usually from 56.7 µM), hits mostly cytotoxic. actives 0.49% (n = 400,000). AID 651635, 2014; further: potency means the concentration at half of the fitted maximal effect; nearly all actives have a fitted effect of over 40% in size
Six1-Eya2 blk: qHTS Assay for Inhibitors of the Six1/Eya2 Interaction; activity change, % (no concentration beside the values); actives 0.56% (n = 360,000); AlphaScreen GST-Six1/His-Eya2 binding, biochemical; stronger effect = lower value; in the data active means activity change below about -65%; inconclusive means mostly about -30% to -63%; further: on the % scale 0 is the no-effect control and ±100 the full control effect
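GST-Six1 + His-Eya2 (5X stock: 250/500 nM); Tris pH 8.0, 300 mM NaCl, 0.05% BSA, 0.02% Tween 20; GSH donor/Ni acceptor beads; 1 h 37 °C dark; AlphaScreen readout.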
ATXN2 expr inh: Primary qHTS for Inhibitors of ATXN expression; HEK-293 ATXN2-luciferase reporter, luminescence, 24 h; Potency, µM (doses to about 57 µM), for inactives: at the highest dose activity change, negative = inhibition, most hits filed as inhibitors; actives 0.72% (n = 360,000); further: potency means the concentration at half of the fitted maximal effect; on the % scale 0 is the no-effect control and ±100 the full control effect; nearly all actives have a fitted effect of over 55% in size
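ATXN2-luciferase reporter cells (luciferase flanked by upstream and downstream ATXN2 gene portions) were treated 24 h at 37 °C with compounds at up to 57 uM. SteadyGlo luminescence gave expression; GF-AFC fluorescence gave viability.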
HepG2 viability: qHTS for Inhibitors of TGF-b: Cytotox Counterscreen | HepG2 CAGA-GFP viability, ATP luminescence, 18 h | Potency, µM (doses to about 46.1 µM), without a hit: top-dose activity change, negative = cytotoxicity, actives largely listed as cytotoxic | actives 0.76% (n = 410,000); further: potency means the concentration at half of the fitted maximal effect
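CellTiter-Glo luminescence gave cytotoxicity after 18 hours at 37 degrees C. The cells were HepG2 CAGA-GFP in 1% FBS DMEM, stimulated with 500 pg/mL TGF-beta after compound addition. %Activity was normalised to no-cell wells (complete cell-killing) and DMSO (no toxicity), and curves were fitted and classified.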
TGFb SMAD3 inh: qHTS for Inhibitors of TGF-b | actives 1.2% (n = 410,000) | HepG2 CAGA-GFP TGF-b/SMAD3 reporter, GFP fluorescence, 18 h; TGF-beta stimulated, 500 pg/mL final | AID 588855, 2011 | Potency, µM (series often up to 46.1 µM), without a hit: at the highest dose activity, negative = inhibition, actives largely listed as inhibitors; further: potency means the concentration at half of the fitted maximal effect; on the % scale 0 is the no-effect control and ±100 the full control effect; nearly all actives have a fitted effect of over 65% in size
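HEPG2 CAGA-GFP cells (1000/well, DMEM with 1% FBS) were pre-incubated 2 h at 37 degrees C, given compound by pin tool, then stimulated with TGF-beta at 500 pg/mL final for 18 h before per-cell GFP fluorescence imaging.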
* hit, by the source's call; i = inactive; ? = inconclusive; . = no result given; [ ] = another dose, or the depositor's remark. The list is not random: actives were taken first. Their share in the collection is about 2.8%. Unless noted, the call rests on the fitted dose curve; in most records, active means well fitted curve in the direction sought with a large enough effect; inconclusive means small, poorly fitted or top-dose-only effect, or another doubt; inactive means no such curve, though single readings can be large; an effect the other way counts as inactive or inconclusive.

SMILES | CtBP-E1A inh | ATXN viability | Six1-Eya2 blk | ATXN2 expr inh | HepG2 viability | TGFb SMAD3 inh
COc1ccc(C(=O)C2CCN(CC(=O)Nc3cc(C)cc(C)c3)CC2)cc1 | 20 | i | 4 | -30% | -20% | -26%
O=C(C[n+]1ccccc1)N/N=C/c1cc(Br)cc(Br)c1O | 6 | . | -89* | -31% | 3% | -26%
CCCCN(CCCC)C(=S)NC(=O)C(C)(C)C | 18 | i | -3 | -13% | -24% | ?
Cn1ccsc1=NC(=O)c1ccc([N+](=O)[O-])o1 | -5 | i | -15 | -5% | -75% | 28µM*
Cc1cc(NC(=O)CSc2nnc(CNC(=O)c3c(F)cccc3F)o2)no1 | -80* | i | ? | 7% | 7% | 1%
CC(C)C(O)c1ccc2c(c1)CN(C(=O)c1ccccc1-n1cccn1)CCO2 (configuration not stated) | . | i | . | . | . | .
C#CCOCCOCCOCCNc1nc(N2CCN(C(=O)CCCCCCCCCCNC(=O)[C@@H](CCC(=O)O)n3cc(CCCCCN)nn3)CC2)nc(N2CCN(C(=O)CCCCCCCCCCNC(=O)[C@H]([C@@H](C)CC)n3cc(CCCCCN)nn3)CC2)n1 | -2 | ? | 2 | -25% | -66% | ?
Cc1ccc(-c2onc(C)c2C)cc1S(=O)(=O)NCc1ccc(N(C)C)cc1 | . | . | . | . | -2% | -19%
COc1ccc(CNC(=O)c2cnc(N3CCCC3)nc2C)c(OC)c1 | . | i | . | 13% | -15% | -20%
COCCNc1nc(=S)[nH]c2cc(OC)c(OC)cc12 | -87* | i | -80* | -3% | 3% | -3%
O=C(Nc1ccc(Cl)cc1)C1CCC(CNS(=O)(=O)c2ccc(Br)s2)CC1 (configuration not stated) | . | . | . | . | -42% | ?
Cc1ccccc1Nc1c(-c2cccc(O)c2)nc2ccc(Br)cn12 | . | ? | . | ? | -65% | ?
CCOc1cc(/C=N/Nc2nnc(C)n2N)ccc1O | ? | i | -3 | -33% | 11µM* | 11µM*
COc1ccc(NC(=O)c2oc3ccc(S(=O)(=O)N4CCC5(CC4)OCCO5)cc3c2C)cc1Cl | . | . | . | . | -11% | -25%
COc1ccc(Br)cc1/C=N/n1c(C)nc2ccccc2c1=O | -4 | i | 0 | -14% | -4% | 5%
OC[C@H]1O[C@@H](OCCc2ccc(O)cc2)[C@H](O)[C@@H](O)[C@H]1O | . | i | . | -18% | . | .
O=C(NC(Cc1c[nH]c2ccccc12)C(=O)Nc1ccc(OC(F)(F)F)cc1)c1cccs1 (configuration not stated) | -9 | i | 0 | 181%[11.3 µM] | 11µM* | ?
Cc1nnc(C)n1/N=C/c1cc(Br)cc(Br)c1O | 0 | i | 0 | -25% | -23% | -2%
c1ccc(CCNc2ccnc3cc4ccccc4cc23)cc1 | -20 | . | 11 | ? | 11µM* | ?
COc1ccc(OCC(=O)N/N=C/c2ccncc2)cc1 | -1 | i | 7 | 17% | -14% | 21%
CN1CCN(C2Cc3ccccc3Sc3cc(C(F)(F)F)ccc32)CC1 (configuration not stated) | -4 | . | -12 | ? | 20µM* | ?
COc1ccc(NC(=O)Nc2cc(-c3cn4cccnc4n3)ccc2C)cc1 | . | i | . | 8% | 4% | 3%
CCCCC[C@@H](C)N1C[C@H](COCc2ccccc2)Oc2cc(N3CC[C@H](N(C)C)C3)ccc2S1(=O)=O | -26 | 25µM* | ? | ? | . | .
COc1ccccc1N1CCN(CC(O)COc2cc(C)cc(C)c2)CC1 (configuration not stated) | . | i | . | -15% | -16% | -2%
CN(C)c1ccc(C(=S)Nc2ccccc2)cc1 | 2 | i | 2 | 20% | 10% | -1%
SMILES | CtBP-E1A inh | ATXN viability | Six1-Eya2 blk | ATXN2 expr inh | HepG2 viability | TGFb SMAD3 inh
Cc1ccccc1C1(CC(=O)N2CCCC(C)C2)CC(=O)N(Cc2cccnc2)C1=O (configuration not stated) | . | i | . | . | . | .
COc1cc(OC)c(/C=C/c2c3ccccc3cc[n+]2C)c(OC)c1 | . | . | . | . | -22% | 10µM*
CN(c1ccc(F)cc1)S(=O)(=O)N1CCCC(C(=O)NCc2cccc(Br)c2)C1 (configuration not stated) | . | . | . | . | -54% | 8.9µM*
COc1ccccc1NC(=O)Nc1nc(C(N)C2CCCCC2)cs1 (configuration not stated) | 2 | ? | -6 | ? | 11µM* | ?
CCNC(=S)N=Nc1c(O)[nH]c2ccc([N+](=O)[O-])cc12 | -87* | ? | -84* | . | -14% | -20%
OC(CNCCC1C=Nc2ccccc21)Cn1c2ccc(Cl)cc2c2cc(Cl)ccc21 (configuration not stated) | -12 | . | -5 | 32µM* | -96% | ?
COc1ccc(OC)c(CNC(=O)c2ccc(NC(=O)c3nsc4ccccc34)cc2)c1 | . | i | . | 7% | -32% | 5%
CCN(CC)CC(=O)Nc1c(C)cccc1C(=O)OC | . | i | . | 2% | . | .
COc1ccccc1CNc1nc(NCc2ccccc2)nc2ccsc12 | -8 | ? | -5 | ? | -37% | 18µM*
O=C(OCc1cn([C@H]2CN(CC3CCCCC3)[C@@H](c3ccc(Cl)cc3)C[C@@H]2O)nn1)c1ccccc1 | 3 | . | 6 | ? | 13µM* | 18µM*
O=C1NC[C@@H](CCCCN2C[C@H](Cc3ccccc3)N(CC3CCCCC3)C(=O)C2=O)N(CC2CCCCC2)C1=O | -2 | 14µM* | -2 | -8% | . | .
CN1CCN(CCCNC(=O)c2ccc(/C=C3\Oc4ccccc4N(Cc4ccccc4F)C3=O)cc2)CC1 | . | 20µM* | 12 | . | -106% | 18µM*
CCC(=O)OCOc1ccc(/C=C2/CCC(CN(C)C)C2=O)cc1 (configuration not stated) | -3 | ? | -5 | ? | -99% | 6.3µM*
COc1cc(SC)ccc1C(=O)Nc1ccc(S(=O)(=O)Nc2nccc(C)n2)cc1 | . | i | . | 9% | 8% | 25%
COc1ccccc1C(=O)N1CCOc2ccc(C(C)(O)CCn3cccn3)cc2C1 (configuration not stated) | . | i | . | . | . | .
C/C(=N\Nc1ncc(Cl)cc1Cl)c1ccc(N2CCOCC2)cc1 | 0 | i | -8 | -2% | 41% | 19%
COc1cccc(-c2cc3c(c(OC)c2)OCCN(Cc2ccccc2O)C3)n1 | . | i | . | . | . | .
S=C(NCCC(c1ccccc1)c1ccccc1)Nc1ccc(Cl)cc1 | 8 | ? | -1 | ? | -50% | 20µM*
